Laboratory results as given in the supplement of paper PMC4840960.
± gives the standard deviation of the averaged measurements.

What was measured:
[1] = tested on: E18 rat cortical neuron-glia co-culture; assay: fiber score / MBP score (myelination specific beyond OL differentiation) (ratio); higher = more myelination-specific MBP alignment; conditions: treatment time: 8 days (DIV5-DIV13)
Method in brief: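 Primary E18 rat cortical co-cultures (papain-dissociated, 20,000 cells/well on poly-d-lysine/laminin 96-well plates) received library compounds at 1 or 5 µM in myelination medium from DIV5 to DIV13. Cells were fixed in 4 % paraformaldehyde and immunostained for MBP and Olig2 with DAPI, and four 10X fields per well in duplicate wells were analysed. The read-out is fiber score (continuous MBP fiber length per Olig2+ nucleus) divided by MBP score (thresholded MBP area × intensity per Olig2+ nucleus).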

[2] = tested on: E18 rat cortical neuron-glia co-culture; assay: myelination (MBP fiber length per Olig2+ nucleus), % of 1 µM DAPT response (DMSO = 0) (% of DAPT); higher = more myelination, active = 50 or more; conditions: treatment time: 8 days (DIV5-DIV13)
Method in brief: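 Primary E18 rat cortical co-cultures (papain-dissociated, 20,000 cells/well on poly-d-lysine/laminin 96-well plates) received library compounds at 1 or 5 µM in myelination medium from DIV5 to DIV13. Cells were fixed in 4 % paraformaldehyde and immunostained for MBP and Olig2 with DAPI, and four 10X fields per well in duplicate wells were analysed. Myelination was continuous straight MBP fiber length per Olig2+ nucleus, normalised to 0.1 % DMSO (0) and a 1 µM positive control (100).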

Compound	fiber score / MBP score ([1]; 1 µM)	fiber score / MBP score ([1]; 5 µM)	myelination ([2]; 1 µM)	myelination ([2]; 5 µM)
Cc1cccc(Nc2ccccc2C(=O)O)c1C [Mefenamic Acid]	0.791	1.3	-6.36 (inactive)	38.7 (inactive)
C#C[C@]1(O)CC[C@H]2[C@@H]3[C@H](C)CC4=C(CCC(=O)C4)[C@H]3CC[C@@]21C [Tibolone]	0.647	0.773	-17.1 (inactive)	-13.2 (inactive)
CCCSc1ccc2[nH]c(NC(=O)OC)nc2c1 [Albendazole]	0.797	0.0787	112	-37.4 (inactive)
c1ccc2c(c1)CCCC2C1=NCCN1 (stereo not given) [Tyzine]	0.783	0.873	-6.18 (inactive)	-2.07 (inactive)
O=S(=O)(O)CCS [Mesna]	0.768	0.877	1.33 (inactive)	-6.97 (inactive)
COc1cc2nc(N3CCN(C(=O)C4CCCO4)CC3)nc(N)c2cc1OC (stereo not given) [Terazosin]	1.2 ± 0.17	1.08 ± 0.41	11.7 (inactive)	2.09 (inactive)
O=C(CCNNC(=O)c1ccncc1)NCc1ccccc1 [Nialamide]	0.859	0.524	-5.76 (inactive)	-19 (inactive)
CCOC(=O)C1=C(C)NC(C)=C(C(=O)OC)C1c1cccc(Cl)c1Cl (stereo not given) [Felodipine]	1.27	0.858	20.4 (inactive)	8.21 (inactive)
COC(=O)[C@H](c1ccccc1Cl)N1CCc2sccc2C1 [Clopidogrel]	0.707	0.858	-6.76 (inactive)	-2.98 (inactive)
CC(=O)[C@@]1(O)CC[C@H]2[C@@H]3C[C@H](C)C4=CC(=O)C=C[C@]4(C)[C@@]3(F)[C@@H](O)C[C@@]21C [Fluorometholone]	0.809	0.856	-5.67 (inactive)	2.04 (inactive)
CN(C)CCCSc1ccccc1NC(=O)/C=C/c1ccccc1 [Cinanserin]	0.858	0.995	-5.83 (inactive)	9.08 (inactive)
CS(N)(=O)=O [Methanesulfonamide]	0.63	0.693	-10.9 (inactive)	-10.7 (inactive)
CN1C(C(=O)Nc2ccccn2)=C(O)c2ccccc2S1(=O)=O [Piroxicam]	0.787	1.04	-10.9 (inactive)	-8.56 (inactive)
CC[N+](C)(C)c1cccc(O)c1 [Edrophonium]	0.813	0.982	-6.47 (inactive)	0.577 (inactive)
CC1(C)O[C@@H]2C[C@H]3[C@@H]4CCC5=CC(=O)C=C[C@]5(C)[C@@]4(F)[C@@H](O)C[C@]3(C)[C@]2(C(=O)CO)O1 [Triamcinolone Acetonide]	1.37	1.32	5.47 (inactive)	19.3 (inactive)
CC(=O)CC(c1ccccc1)c1c(O)c2ccccc2oc1=O (stereo not given) [Warfarin]	0.617	0.623	-6.64 (inactive)	-6.48 (inactive)
CC[C@@H](CO)NCCN[C@@H](CC)CO [Ethambutol]	0.781	0.753	-5.28 (inactive)	-6.9 (inactive)
CN(C)[C@@H]1C(O)=C(C(N)=O)C(=O)[C@@]2(O)C(O)=C3C(=O)c4c(O)ccc(Cl)c4[C@@H](O)[C@H]3C[C@@H]12 [Demeclocycline]	0.946	0.666	-3.29 (inactive)	-12.1 (inactive)
CC(C)c1ccc2oc3nc(N)c(C(=O)O)cc3c(=O)c2c1 [Amlexanox]	0.826	1.05	-13.2 (inactive)	0.757 (inactive)
CC(CN1c2ccccc2Sc2ccccc21)N(C)C (stereo not given) [Promethazine]	0.678	0.931	-18.8 (inactive)	-4.26 (inactive)
COCCCC/C(=N\OCCN)c1ccc(C(F)(F)F)cc1 [Fluvoxamine]	1.03	0.487	-0.231 (inactive)	-9.1 (inactive)
CC1(C)S[C@@H]2[C@H](NC(=O)[C@H](N)c3ccc(O)cc3)C(=O)N2[C@H]1C(=O)O [Amoxicillin]	0.764	0.761	-18.6 (inactive)	-33.3 (inactive)
CCCCC(=O)O[C@H]1CC[C@H]2[C@@H]3CCc4cc(O)ccc4[C@H]3CC[C@]12C [Estradiol valerate]	1.07	1.04	1.8 (inactive)	11.9 (inactive)
C[C@@H]1C[C@H]2[C@@H]3CCC4=CC(=O)C=C[C@]4(C)[C@@]3(F)[C@@H](O)C[C@]2(C)[C@@]1(O)C(=O)CO [Dexamethazone]	0.866	0.845	-1.63 (inactive)	-0.917 (inactive)
CCN(CC)CCNC(=O)c1ccc(N)cc1 [Procainamide]	0.82	1.19	-8.23 (inactive)	4.78 (inactive)

Compound	fiber score / MBP score ([1]; 1 µM)	fiber score / MBP score ([1]; 5 µM)	myelination ([2]; 1 µM)	myelination ([2]; 5 µM)
O=C(O)CCNC(=O)c1ccc(/N=N/c2ccc(O)c(C(=O)O)c2)cc1 [Balsalazide]	0.862	0.833	-5.47 (inactive)	-9.22 (inactive)
CC(C)(C)C(O)/C=C/c1ccc2c(c1)OCO2 (stereo not given) [Stiripentol]	0.738	0.84	-11.3 (inactive)	-6.09 (inactive)
Nc1cc(N2CCCCC2)nc(N)[n+]1[O-] [Minoxidil]	0.696	0.658	-26.1 (inactive)	-24.5 (inactive)
CC[N+](C)(CC)CCOC(=O)C(O)(c1ccccc1)C1CCCCC1 (stereo not given) [Oxyphenonium]	0.849	0.703	-8.21 (inactive)	-6.58 (inactive)
CNCCCCOc1ccccc1Cc1ccccc1 [Bifemelane]	0.512	0.543	-39.7 (inactive)	-28.5 (inactive)
Cc1onc(-c2c(Cl)cccc2Cl)c1C(=O)N[C@@H]1C(=O)N2[C@@H]1SC(C)(C)[C@@H]2C(=O)O [Dicloxacillin]	1.04	0.655	5.21 (inactive)	-8.6 (inactive)
CC(=O)OCC(CCn1cnc2cnc(N)nc21)COC(C)=O [Famciclovir]	0.681	0.977	-22.4 (inactive)	-2.76 (inactive)
CCOC(=O)[C@H](CCc1ccccc1)N[C@@H](C)C(=O)N1[C@H](C(=O)O)C[C@@H]2CCC[C@@H]21 [Ramipril]	0.635 ± 0.29	0.628 ± 0.47	-11.2 (inactive)	-8.93 (inactive)
O=C1c2cccc3c2[C@H](CCC3)CN1[C@@H]1CN2CCC1CC2 [Palonosetron]	0.728	0.587	-11.1 (inactive)	-11.5 (inactive)
C[C@@](Cc1ccc(O)c(O)c1)(NN)C(=O)O [Carbidopa]	0.917	0.776	-3.67 (inactive)	-7.64 (inactive)
O=C(O)c1cc(/N=N/c2ccc(S(=O)(=O)Nc3ccccn3)cc2)ccc1O [Sulfasalazine]	0.823	1.17	-11.7 (inactive)	1.71 (inactive)
CN(C)c1ccc(O)c2c1C[C@H]1C[C@H]3[C@H](N(C)C)C(O)=C(C(N)=O)C(=O)[C@@]3(O)C(O)=C1C2=O [Minocycline]	0.788	0.583	-6.54 (inactive)	-5.86 (inactive)
O=c1c(O[C@@H]2O[C@H](CO)[C@@H](O)[C@H](O)[C@H]2O)c(-c2ccc(O)c(O)c2)oc2cc(O)cc(O)c12 [Isoquercitrin]	1.09	0.826	1.55 (inactive)	-11.7 (inactive)
O=c1n(CCCN2CCN(c3cccc(Cl)c3)CC2)nc2ccccn12 [Trazodone]	0.819	0.5	-42.9 (inactive)	-62.2 (inactive)
COCC1=C(C(=O)OC(C)OC(=O)OC(C)C)N2C(=O)[C@@H](NC(=O)/C(=N\OC)c3csc(N)n3)[C@H]2SC1 (stereo not given in full) [Cefpodoxime proxetil]	0.721	0.866	-20.2 (inactive)	-4.97 (inactive)
OCc1cc(C(O)CNCCCCCCOCCCCc2ccccc2)ccc1O (stereo not given) [Salmeterol]	0.225	0.0809	-29.9 (inactive)	-37.6 (inactive)
C[C@@H]1O[C@@H](OC[C@H]2O[C@@H](Oc3c(-c4ccc(O)c(O)c4)oc4cc(O)cc(O)c4c3=O)[C@H](O)[C@@H](O)[C@@H]2O)[C@H](O)[C@H](O)[C@H]1O [Rutin]	0.757	0.905	-12 (inactive)	-4.44 (inactive)
C[C@]12C=CC(=O)C=C1CC[C@@H]1[C@@H]2[C@@H](O)C[C@@]2(C)[C@H]1CC[C@]2(O)C(=O)COC(=O)CCC(=O)O [Prednisolone hemisuccinate]	0.88	1.08	1.93 (inactive)	-1.16 (inactive)
CNCC[C@H](Oc1cccc2ccccc12)c1cccs1 [Duloxetine]	0.73 ± 0.064	0.881 ± 0.45	-25.8 (inactive)	-33.2 (inactive)
O=C1[C@H](CC[C@H](O)c2ccc(F)cc2)[C@@H](c2ccc(O)cc2)N1c1ccc(F)cc1 [Ezetimibe]	0.641	0.648	-31.2 (inactive)	-37.1 (inactive)
COc1ccc(CCN(C)CCCC(C#N)(c2ccc(OC)c(OC)c2)C(C)C)cc1OC (stereo not given) [Verapamil]	0.856	0.533	-27.2 (inactive)	-53.6 (inactive)
CN(C)CC/C=C1/c2ccccc2COc2ccc(CC(=O)O)cc21 [Olopatadine]	0.791	0.936	-7.93 (inactive)	-5.94 (inactive)
CNC(=C[N+](=O)[O-])NCCSCc1ccc(CN(C)C)o1 [Ranitidine]	0.594	1.03	-19.6 (inactive)	-7.22 (inactive)
CCCNC(=O)NS(=O)(=O)c1ccc(Cl)cc1 [Chlorpropamide]	0.614	1.05	-30.5 (inactive)	-5.62 (inactive)
Cc1ccc(C)c(OCCCC(C)(C)C(=O)O)c1 [Gemfibrozil]	0.476	0.995	-13.7 (inactive)	-7.17 (inactive)
